GLP1R cytotox – qHTS of GLP-1 Receptor Inverse Agonists: Cytotox Screen | HEK293 cAMP-luciferase reporter cells, luminescence, 24 h | Potency, µM (titrated, usually from 38.3 µM), without a hit: top-dose activity change, negative = inhibition, hits mostly inhibitors | 0.13% of 410,000 active | AID 624418, 2012;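 further: loss of luciferase light is scored as toxicity; on the % scale 0 is the no-effect control and ±100 the full control effect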
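To flag toxic compounds, the library was rerun on cells for 24 hr at 37 deg C and 5% CO2. Viability-linked luminescence was captured 12 min after adding luciferase detection reagent.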
GLP1R inv ag – qHTS of GLP-1 Receptor Inverse Agonists (Inhibition Mode). 1.6% of 410,000 active. HEK293 GLP-1R CRE-luciferase, luminescence, 24 h; GLP-1R form is constitutively active. Potency, µM (titrated, usually from 38.3 µM), for inactives: at the highest dose activity change, negative = inhibition, actives largely listed as inhibitors; further: on the % scale 0 is the no-effect control and ±100 the full control effect; nearly all actives have a fitted effect of over 55% in size
Target sequence (P43220 whole entry, looked up): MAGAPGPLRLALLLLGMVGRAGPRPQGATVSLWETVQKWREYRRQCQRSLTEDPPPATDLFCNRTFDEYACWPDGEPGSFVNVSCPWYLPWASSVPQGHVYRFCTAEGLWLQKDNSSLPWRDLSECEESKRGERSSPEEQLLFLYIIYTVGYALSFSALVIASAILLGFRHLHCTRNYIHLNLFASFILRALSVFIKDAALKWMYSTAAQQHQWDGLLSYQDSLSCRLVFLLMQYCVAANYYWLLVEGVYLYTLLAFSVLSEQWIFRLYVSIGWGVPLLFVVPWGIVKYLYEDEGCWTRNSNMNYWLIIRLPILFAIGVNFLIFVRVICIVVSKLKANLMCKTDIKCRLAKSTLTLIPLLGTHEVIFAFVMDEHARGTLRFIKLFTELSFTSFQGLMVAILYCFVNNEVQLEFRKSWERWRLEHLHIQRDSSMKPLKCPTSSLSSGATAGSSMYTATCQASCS
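Readout was luciferase luminescence, measured 12 min after detection reagent at room temperature. Beforehand, GLP-1R reporter HEK293 cells had sat 12 h, then received compounds for 24 hr at 37 deg C.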
RORgamma inh – qHTS for inhibitors of ROR gamma transcriptional activity | Nuclear receptor ROR-gamma (Mus musculus), P51450 | Drosophila S2 Gal4-RORgamma UAS-luciferase reporter, 20 h | Potency, µM (titrated, usually from 53.6 µM), for inactives: at the top dose activity change, negative = inhibition, actives largely listed as inhibitors | 5.4% of 310,000 active | AID 2551, 2010; further: on the % scale 0 is the no-effect control and ±100 the full control effect; nearly all actives have a fitted effect of over 60% in size
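Drosophila S2 cells stably expressing Gal4-DBD/mouse RORγ fusion under metallothionein promoter plus UAS-luciferase; compound 1 h, then 700 uM CuSO4 induction for 20 h at ambient temperature; inhibition read as reduced luminescence.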
Gal4-VP16 FLuc – VP16 counterscreen qHTS for inhibitors of ROR gamma transcriptional activity; Drosophila S2 Gal4-VP16 UAS-luciferase, luminescence, 20 h; 3.5% of 310,000 active; Potency, µM (doses to about 53.6 µM), without a hit: at the top dose activity, negative = inhibition, hits mostly inhibitors;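 further: Gal4-VP16 expression switched on by copper sulfate through the metallothionein promoter; on the % scale 0 is the no-effect control and ±100 the full control effect; nearly all actives have a fitted effect of over 50% in size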
GLP1R ag – qHTS of GLP-1 Receptor Agonists; Potency, µM (series often up to 45.6 µM), for the others: at the highest dose activation, most hits filed as activators; 0.007% of 380,000 active; Glucagon-like peptide 1 receptor (Homo sapiens), P43220; AID 624172, 2012; HEK293 GLP-1R CRE-luciferase, luminescence, 4-6 h; cells express a hypersensitive GLP-1R form; further: % of control where 0% means no effect
The depositor's hits bear a star; ? = inconclusive; / = no result shown; [ ] = dose if it differs, or a comment. An excerpt weighted towards active compounds, which were near 5.9% of everything screened. The call rests on the fitted dose curve; in most records, active means well fitted curve in the direction sought with a large enough effect; inconclusive means small, poorly fitted or top-dose-only effect, or another doubt; inactive means no such curve, though single readings can be large; an effect the other way counts as inactive or inconclusive. Potency means the concentration at half of the fitted maximal effect.

SMILES | GLP1R cytotox | GLP1R inv ag | RORgamma inh | Gal4-VP16 FLuc | GLP1R ag
Oc1c(/C=N/Nc2cccc3cccnc23)ccc2ccccc12 | -21% | 57% | 13µM* | ? | -5%
O=C(Nc1nccs1)c1ncc(Cl)c(Cl)c1Cl | -15% | 0% | 7.9µM* | 4µM* | 10%
CCCn1c(C)nc2c(NCCN3CCOCC3)nc(C)nc21 | / | / | 8% | 1% | /
COc1ccc(Br)cc1CNC(=O)CN1CCSc2ccccc21 | -10% | ? | / | / | 30%
C=CCn1c(-c2ccc(S(=O)(=O)N3CCOCC3)cc2)csc1=Nc1ccccc1 | -2% | -2% | -7% | 14µM* | -33%
CN1CCCC1CCNc1ccc2oc3ccccc3c(=O)c2c1 (centres undefined) | 1% | ? | 8.9µM* | ? | 0%
CC(=O)O[C@@H]1[C@@H](O)CN[C@@H]1Cc1ccccc1 | / | / | 0.5µM* | 0.28µM* | /
Cc1cccc(OCC(=O)Nc2ccncc2)c1C | -4% | 3% | ? | 3.2µM* | -3%
COc1ccc(/C=N/N=C2/NC(=O)C(CC(=O)NC(C)C)S2)cc1 (centres undefined) | -1%[0.307 µM] | 6%[0.307 µM] | -22% | -9% | -9%
Cc1ccc(C)c(-n2nnc(C(=O)Nc3ccc(Br)cc3)c2C)c1 | 2% | ? | / | / | /
Cc1ccccc1Cn1c2ccccc2c2cnn(CC(=O)NC(C)CCc3ccccc3)c(=O)c21 (centres undefined) | 2% | 6% | / | / | /
c1ccc(CSCc2cn3ccccc3n2)cc1 | -7% | 4% | 13µM* | -19% | 9%
Nc1ccc(-c2nc3c(ccc4ccccc43)[nH]2)cc1 | 22% | ? | 0.89µM* | ? | 14%
Cc1ccccc1OCC(O)CNC1CCC(NCC(O)COc2ccccc2C)CC1 (centres undefined) | ? | 1.3µM* | ? | ? | -10%
C(=N\Nc1nncc2ccccc12)/c1ccccc1 | -14% | 16% | -26% | -3% | -2%
Cc1cc(SCC(=O)NC2(C#N)CCCCC2)nc2c(C)cccc12 | -8% | 10µM* | / | / | 2%
O=C(CCCN1C(=O)S/C(=C\c2ccccc2)C1=O)NNC(=O)c1ccccc1O | 0% | ? | 0.45µM* | 2.5µM* | 2%
CNC[C@@H](CC1CCCCC1)NC[C@H](CC(C)C)NCCc1cccc(C(F)(F)F)c1 | ? | ? | 11µM* | ? | -17%
Cn1c(=O)c2c(nc(N/N=C/c3ccc(OC(=O)c4ccco4)cc3)n2Cc2ccccc2Cl)n(C)c1=O | 7% | -8% | 10% | -1% | 0%
O=C(N/N=C/c1ccc(N2CCOCC2)o1)c1cccc(C(F)(F)F)c1 | 5% | 5% | 6.3µM* | 4µM* | -3%
CCOC(=O)C1=CN(Cc2cccc(F)c2)S(=O)(=O)NC1c1ccc2ccccc2c1 (centres undefined) | -18% | 13µM* | / | / | -3%
O=C(Nc1ccccc1C(F)(F)F)N1CCC2(CC1)Oc1ccccc1C(=O)N2Cc1ccccc1F | -8% | -19% | / | / | /
Cc1ccc(NC(=S)NCC(C)CSc2ccc(Cl)cc2)cc1 (centres undefined) | 5% | -16% | 2.8µM* | ? | 11%
CC(C)(C=O)C1=CC(=O)c2ccccc2C1=O | ? | 0% | 14µM* | 5µM* | -24%
O=C(NC(=O)c1ccccc1)Nc1ccccn1 | / | / | 0.5µM* | 1.6µM* | /
SMILES | GLP1R cytotox | GLP1R inv ag | RORgamma inh | Gal4-VP16 FLuc | GLP1R ag
CC(C)CN(C[C@@H](OP(=O)(O)O)[C@H](Cc1ccccc1)NC(=O)O[C@@H]1CCOC1)S(=O)(=O)c1ccc(N)cc1 | / | / | 24% | 3% | 15%
CCOc1cc(/C=C/c2ccc3cccc([N+](=O)[O-])c3n2)ccc1O | 1% | 4% | 22% | -2% | 2%
COc1ccccc1NC(=O)CSc1nnc(C2CCCCC2)n1-c1ccccc1 | -11% | 3.2µM* | 13% | 2% | 14%
Cc1ccc2c(c1)C(=O)[C@@]1(O)CCN(c3ccccc3)C1=N2 | / | / | ? | 7% | /
O=C(CCCN1C(=O)/C(=C/c2ccco2)SC1=S)Nc1ccccc1C(=O)O | ? | 24% | 5% | 1% | -5%
CCCOc1ccc(C(=O)NC(=S)NCc2cccnc2)cc1 | -1% | -3% | ? | 13µM* | 21%
CCCCn1c(NC(=O)C2CCCCC2)nc2ccccc21 | -22% | ? | 1.3µM* | 2.8µM* | -8%
Cc1cc(C)c2cc(CN(CCO)C(=O)Nc3ccc(F)cc3)c(=O)[nH]c2c1 | 9% | -2% | 36% | 11% | 7%
COc1ccccc1NC(=O)CN1CCN(CC(=O)Nc2ccc(Cl)c(C(F)(F)F)c2)CC1 | ? | 4µM* | ? | ? | -1%
CC(=O)Nc1ccc(N(CC(O)Cn2c3ccccc3c3ccccc32)S(=O)(=O)c2ccc(C)cc2)cc1 (centres undefined) | ? | 7.9µM* | ? | ? | 3%
COc1cccc(NC(=O)n2nc(N)cc2-c2ccc(Cl)cc2)c1 | ? | 10µM* | 19% | -2% | -2%
CCN1c2ccccc2-c2nc(SCC(=O)NCc3ccc(C)cc3)ncc2S1(=O)=O | 5% | 6% | / | / | /
Cc1ccnc(SCC(=O)Nc2sc3c(c2C#N)CCCC3)n1 | -4% | 31% | ? | 7.1µM* | 18%
O=C1CCC(/C=C/c2ccccc2)=NN1Cc1ccc(Cl)c(Cl)c1 | 10% | 0% | 18% | 4% | 7%
CCc1cccc(NC(=O)Cn2nc(-c3cc(C)ccc3C)ccc2=O)c1 | -8% | ? | / | / | /
CCOc1cccc(CNc2ccc(O)cc2)c1OCc1ccccc1Cl | -19% | ? | -1% | -4% | 6%
Cc1ccc(C)c(Cn2c(O)c(N=NC(=S)Nc3ccccc3F)c3ccccc32)c1 | 7% | -17% | -42% | ? | 2%
COc1ccc(OCc2n[nH]c(=S)o2)cc1 | -2% | -21% | ? | ? | -1%
Cc1ccsc1C(=O)Nc1nc2ccccc2[nH]1 | 1% | ? | 2µM* | 7.1µM* | -5%
COC(=O)c1ccc(/C=C2/SC(=S)N(CCCC(=O)Nc3ccccn3)C2=O)cc1 | -5% | ? | 1.1µM* | 1.8µM* | -12%
N#Cc1nccnc1S(=O)(=O)c1cccs1 | ? | ? | 3.2µM* | 3.5µM* | -6%
Cc1cnc(C(=O)Nc2ccccc2F)cn1 | -3% | 19% | -12% | 5% | -2%
